From PubChem BioAssay
The source made the active and inactive calls.

Tests used:
[1] = binders of probe aFSTL3 on microarray, primary screen, stem cell growth factor project, biochemical, small-molecule microarray, fluorescence 635/667 (AID 1064); conditions: higher = more signal;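 further: measures binding of the biotinylated anti-FSTL3 antibody to printed compounds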
[2] = binders from COS7 lysate, DM2A8 probe, primary screen, torsin A project, cell lysate, small-molecule microarray, fluorescence 635/667 (AID 1065); conditions: higher = more signal, COS7 lysate expressing mutant human TOR1A
[3] = binders of probe aFGF2 on microarray, primary screen, stem cell growth factor project, biochemical, small-molecule microarray, fluorescence 635/667 (AID 1067); conditions: higher = more signal;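 further: measures binding of biotinylated aFGF2 protein to printed compounds on slides; z-score merges feature fluorescence and signal-to-noise across triplicate slides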
[4] = binders of probe aFGF10 on microarray, primary screen, stem cell growth factor project, biochemical, small-molecule microarray, fluorescence 635/667 (AID 1071); conditions: higher = more signal;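 further: score merges 667 nm spot intensity and signal to noise from triplicate slides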
[5] = biological target: Neurogenic locus notch homolog protein 2 (Homo sapiens) (UniProt Q04721); test: Notch2 binders on small-molecule microarrays, primary screen, biochemical, small-molecule microarray, 635 nm fluorescence, stem cell growth factors (AID 1073); conditions: Notch2 binding, higher = more signal
Chain of Neurogenic locus notch homolog protein 2 (Homo sapiens) (Q04721 whole entry, looked up, canonical isoform): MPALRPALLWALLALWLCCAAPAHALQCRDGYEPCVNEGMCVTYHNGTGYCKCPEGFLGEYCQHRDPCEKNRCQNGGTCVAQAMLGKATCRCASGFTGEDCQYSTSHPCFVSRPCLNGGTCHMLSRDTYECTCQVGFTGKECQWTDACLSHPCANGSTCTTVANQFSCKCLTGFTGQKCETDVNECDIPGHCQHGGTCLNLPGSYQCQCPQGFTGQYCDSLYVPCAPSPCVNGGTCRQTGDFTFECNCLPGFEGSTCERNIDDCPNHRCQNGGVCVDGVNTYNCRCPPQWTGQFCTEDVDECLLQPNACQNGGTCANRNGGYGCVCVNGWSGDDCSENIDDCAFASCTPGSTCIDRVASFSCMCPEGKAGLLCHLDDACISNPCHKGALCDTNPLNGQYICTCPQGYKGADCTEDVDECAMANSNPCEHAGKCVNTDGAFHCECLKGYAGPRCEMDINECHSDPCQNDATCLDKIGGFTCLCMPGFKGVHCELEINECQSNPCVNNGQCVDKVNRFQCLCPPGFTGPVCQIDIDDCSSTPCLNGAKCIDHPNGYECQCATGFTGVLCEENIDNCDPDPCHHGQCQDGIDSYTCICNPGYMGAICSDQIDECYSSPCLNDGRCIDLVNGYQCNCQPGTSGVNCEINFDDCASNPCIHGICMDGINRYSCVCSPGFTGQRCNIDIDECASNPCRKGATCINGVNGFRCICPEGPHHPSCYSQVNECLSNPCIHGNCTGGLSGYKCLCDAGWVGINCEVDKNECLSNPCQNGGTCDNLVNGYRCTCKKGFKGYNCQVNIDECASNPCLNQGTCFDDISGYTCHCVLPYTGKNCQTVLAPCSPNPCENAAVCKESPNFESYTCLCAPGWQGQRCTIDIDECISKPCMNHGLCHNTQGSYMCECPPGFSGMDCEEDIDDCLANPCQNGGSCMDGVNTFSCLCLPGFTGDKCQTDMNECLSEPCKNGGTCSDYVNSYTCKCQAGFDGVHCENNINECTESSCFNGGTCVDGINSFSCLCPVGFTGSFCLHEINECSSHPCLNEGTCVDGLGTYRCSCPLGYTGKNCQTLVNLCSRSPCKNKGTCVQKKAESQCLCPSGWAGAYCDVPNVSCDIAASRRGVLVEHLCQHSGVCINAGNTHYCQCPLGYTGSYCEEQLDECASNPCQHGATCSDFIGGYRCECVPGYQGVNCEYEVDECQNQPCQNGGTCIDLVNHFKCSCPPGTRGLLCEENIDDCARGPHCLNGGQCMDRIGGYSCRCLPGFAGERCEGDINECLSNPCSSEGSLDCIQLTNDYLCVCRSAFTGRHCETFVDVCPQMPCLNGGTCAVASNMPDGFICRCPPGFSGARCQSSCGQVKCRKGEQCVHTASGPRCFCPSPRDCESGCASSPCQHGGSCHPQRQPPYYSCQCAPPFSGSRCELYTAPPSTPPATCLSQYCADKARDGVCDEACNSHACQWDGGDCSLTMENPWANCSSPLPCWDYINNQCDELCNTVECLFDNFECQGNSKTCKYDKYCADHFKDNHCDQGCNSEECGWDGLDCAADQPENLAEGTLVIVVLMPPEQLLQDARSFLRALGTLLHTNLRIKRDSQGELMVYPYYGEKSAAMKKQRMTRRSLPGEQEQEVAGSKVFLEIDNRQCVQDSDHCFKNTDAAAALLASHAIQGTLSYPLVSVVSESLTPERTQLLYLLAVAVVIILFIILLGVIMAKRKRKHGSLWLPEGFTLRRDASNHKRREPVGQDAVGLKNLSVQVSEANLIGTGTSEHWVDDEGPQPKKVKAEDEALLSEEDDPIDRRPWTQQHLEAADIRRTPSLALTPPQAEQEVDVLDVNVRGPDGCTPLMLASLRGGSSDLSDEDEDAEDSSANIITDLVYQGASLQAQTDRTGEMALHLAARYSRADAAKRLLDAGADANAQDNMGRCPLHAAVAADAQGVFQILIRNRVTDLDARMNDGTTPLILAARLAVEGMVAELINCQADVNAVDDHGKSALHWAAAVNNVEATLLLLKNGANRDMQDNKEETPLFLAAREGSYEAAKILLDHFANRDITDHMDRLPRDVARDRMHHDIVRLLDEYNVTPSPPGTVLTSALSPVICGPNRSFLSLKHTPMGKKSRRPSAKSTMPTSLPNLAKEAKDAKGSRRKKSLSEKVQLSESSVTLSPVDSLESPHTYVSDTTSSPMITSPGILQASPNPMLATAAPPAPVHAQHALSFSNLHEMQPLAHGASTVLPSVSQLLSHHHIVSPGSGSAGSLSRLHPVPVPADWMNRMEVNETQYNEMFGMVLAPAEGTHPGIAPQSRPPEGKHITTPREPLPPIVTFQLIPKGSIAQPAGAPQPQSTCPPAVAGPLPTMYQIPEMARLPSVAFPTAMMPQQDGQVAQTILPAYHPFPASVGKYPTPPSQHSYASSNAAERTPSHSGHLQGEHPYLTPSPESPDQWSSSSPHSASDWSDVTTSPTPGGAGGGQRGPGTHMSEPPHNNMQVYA

[6] = biological target: Pro-neuregulin-1, membrane-bound isoform (Homo sapiens) (UniProt Q02297); test: NRG1 binders on small-molecule microarrays, primary screen, psychiatric disease protein project, biochemical, small-molecule microarray, fluorescence 635/667 (AID 1075); conditions: NRG1 binding, 635 nm fluorescence, higher = more signal;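 further: score combines 667 nm spot fluorescence with signal to noise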
Chain of Pro-neuregulin-1, membrane-bound isoform (Homo sapiens) (Q02297 whole entry, looked up, the tested form may be a part, canonical isoform): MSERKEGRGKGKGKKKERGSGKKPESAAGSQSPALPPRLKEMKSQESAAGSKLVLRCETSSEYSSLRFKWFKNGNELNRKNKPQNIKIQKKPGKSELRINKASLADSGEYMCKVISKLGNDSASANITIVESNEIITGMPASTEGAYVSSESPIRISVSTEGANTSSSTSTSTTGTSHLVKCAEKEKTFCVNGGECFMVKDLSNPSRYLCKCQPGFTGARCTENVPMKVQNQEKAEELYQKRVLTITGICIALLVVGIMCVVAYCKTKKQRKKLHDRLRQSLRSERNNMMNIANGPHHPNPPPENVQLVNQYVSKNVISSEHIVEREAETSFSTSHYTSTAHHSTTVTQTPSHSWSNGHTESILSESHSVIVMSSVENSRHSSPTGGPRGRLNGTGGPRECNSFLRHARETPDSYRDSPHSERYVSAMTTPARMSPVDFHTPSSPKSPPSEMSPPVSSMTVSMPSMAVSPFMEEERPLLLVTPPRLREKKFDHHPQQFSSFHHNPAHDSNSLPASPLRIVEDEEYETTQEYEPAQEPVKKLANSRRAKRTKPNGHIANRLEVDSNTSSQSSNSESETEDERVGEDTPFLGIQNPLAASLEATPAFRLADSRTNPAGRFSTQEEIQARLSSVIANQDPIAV

[7] = tested on: Neuregulin-1 EGF-like domain; test: binders of neuregulin-1 EGF-like domain, primary screen, biochemical, small-molecule microarray, 635 nm fluorescence (AID 1081); conditions: small-molecule microarray binding, higher = more signal;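 further: binding of the protein to compounds printed on small-molecule microarray slides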
[8] = FRG1 promoter luciferase signal modulators, primary screen, FRG1 inhibition for FSHD, cell-based, C2C12 myotubes, firefly/Renilla luciferase, luminescence (AID 1084); conditions: higher = more signal, called active from +8 up or from −8 down
[9] = binders of probe aFST on microarray, primary screen, stem cell growth factor project, biochemical, small-molecule microarray, fluorescence 635/667 (AID 1086); conditions: higher = more signal;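 further: score merges 667 nm fluorescence with signal-to-noise of each printed compound spot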
[10] = binders of probe aHhip on microarray, primary screen, stem cell growth factor project, biochemical, small-molecule microarray, fluorescence 635/667 (AID 1087); conditions: higher = more signal;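 further: score merges spot fluorescence at 667nm with spot signal to noise ratio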
[11] = tested on: PRMT1 (protein arginine N-methyltransferase 1); test: PRMT1 binders on small-molecule microarrays, primary screen, biochemical, small-molecule microarray, 635 nm fluorescence (AID 1088); conditions: small-molecule microarray binding, higher = more signal;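 further: binding of Prmt1 protein to compounds spotted on small-molecule microarray slides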
[12] = yeast growth modulation, basal conditions, primary screen, YJM789 clinical isolate, OD600, 24 h (AID 1089);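 further: growth of clinical yeast isolate S. cerevisiae YJM 789 seeded 1000 cells per well; test concentration not given here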; conditions: S. cerevisiae YJM789 growth, higher = more signal, called active from +8 up or from −8 down
[13] = fission yeast growth modulation, primary screen, strain 972, OD600, 24 h, no modulator (AID 1090);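 further: basal condition with compound alone and no growth modifier present; test concentration not given here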; conditions: S. pombe 972 growth, higher = more signal, called active from +8 up or from −8 down
[14] = S. cerevisiae growth modulation with rapamycin, primary screen, strain BY4716, OD600, 96 h (AID 1091); conditions: higher = more signal, called active from +8 up or from −8 down; further: test concentration not given here
[15] = biological target: Torsin-1A-interacting protein 2 (Homo sapiens) (UniProt Q8NFQ8); test: LULL1 binders on small-molecule microarray, primary screen, cell lysate, human LULL1 lysate, 635/667 nm fluorescence (AID 1092); conditions: hLULL1 lysate binding, 635 nm fluorescence, higher = more signal;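 further: probe is lysate of COS7 cells overexpressing human LULL1; score merges per-feature 667 nm fluorescence with signal-to-noise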
Chain of Torsin-1A-interacting protein 2 (Homo sapiens) (Q8NFQ8 whole entry, looked up): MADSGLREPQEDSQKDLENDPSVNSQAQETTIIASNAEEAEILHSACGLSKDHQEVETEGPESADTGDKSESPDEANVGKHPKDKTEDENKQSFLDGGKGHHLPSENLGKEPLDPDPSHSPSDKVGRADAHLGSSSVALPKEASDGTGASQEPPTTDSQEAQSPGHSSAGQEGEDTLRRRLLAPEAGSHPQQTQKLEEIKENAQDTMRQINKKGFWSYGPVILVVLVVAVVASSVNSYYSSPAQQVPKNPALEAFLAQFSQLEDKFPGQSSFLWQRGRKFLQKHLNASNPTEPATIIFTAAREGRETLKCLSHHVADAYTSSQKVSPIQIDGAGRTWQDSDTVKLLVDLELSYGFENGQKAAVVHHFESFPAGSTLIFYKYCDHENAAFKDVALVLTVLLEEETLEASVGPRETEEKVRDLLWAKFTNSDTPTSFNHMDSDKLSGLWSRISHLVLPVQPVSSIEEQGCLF

[16] = E. coli growth modulation, two-sided OD650, primary screen, E. coli filamentation project, strain DRC41, 24 h (AID 1093); conditions: OD650, 24 h, higher = more signal, called active from +8 up or from −8 down;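 further: MC1000 strain lacking acrAB efflux and sulA so SOS filamentation is blocked; test concentration not given here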
[17] = small-molecule microarray binders of probe aLefty2, primary screen, biochemical, biotinylated probe, 635/667 nm fluorescence (AID 1094); conditions: higher = more signal;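 further: score merges spot fluorescence near 667 nm with spot signal-to-noise ratio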
[18] = tested on: Noggin (protein binding on small-molecule microarray); test: Noggin binders on small-molecule microarray, primary screen, biochemical, 635/667 nm fluorescence (AID 1095); conditions: 635 nm fluorescence, higher = more signal;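 further: score merges 667 nm feature fluorescence with signal to noise over triplicate slides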
[19] = biological target: Neurogenic locus notch homolog protein 3 (Homo sapiens) (UniProt Q9UM47); test: NOTCH3 binders on small-molecule microarray, primary screen, biochemical, 635/667 nm fluorescence (AID 1096); conditions: NOTCH3 binding, 635 nm fluorescence, higher = more signal
[20] = small-molecule microarray binders of probe aEGFR, primary screen, biochemical, biotinylated probe, 635/667 nm fluorescence (AID 1097); conditions: higher = more signal;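 further: probe is a biotinylated anti-EGFR antibody binding compounds printed on slides; score combines fluorescence near 667 nm and signal to noise of each spot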

Row | Structure (SMILES) | composite z-score [1] | composite z-score [2] | composite z-score [3] | composite z-score [4] | composite z-score [5] | composite z-score [6] | composite z-score [7] | z-score [8] | composite z-score [9] | composite z-score [10] | composite z-score [11] | z-score [12] | z-score [13] | z-score [14] | composite z-score [15] | z-score [16] | composite z-score [17] | composite z-score [18] | composite z-score [19] | composite z-score [20]
1 | C=CCC(OC(C)=O)[C@@H]1[C@@H](N(Cc2ccc(-c3ccccc3)cc2)C(=O)c2ccc(-c3ccccc3)cc2)c2cc(OCCCO)ccc2N1C(=O)c1ccc(-c2ccccc2)cc1 (stereo not given in full) | 0.54 | 0.054 | 0.032 | -0.0598 | -0.0106 | -0.333 | -0.864 | -0.0089 (inactive) | 0.214 | -0.146 | -0.655 | -0.611 (inactive) | -0.811 (inactive) | 0.131 (inactive) | 0.399 | 1.99 (inactive) | 0.0525 | -0.846 | -0.83 | -0.0981
2 | CC(C)[C@@H](C(=O)O)n1cc(-c2ccccn2)nn1 | 0.22 | 0.424 | -0.378 | 0.458 | 0.537 | 0.419 | 0.961 | 0.0328 (inactive) | 0.659 | 0.0274 | 0.575 | 0.0655 (inactive) | -0.477 (inactive) | -0.353 (inactive) | 0.88 | 1.99 (inactive) | -0.378 | 0.332 | 0.309 | -0.0508
3 | C=C(COC)C(=O)CC[C@H](OC(=O)c1ccccc1-c1ccccc1C(=O)O)c1ccccc1OCCO | 0.181 | 0.607 | -0.129 | 0.247 | -0.453 | 0.867 | 0.761 | -0.621 (inactive) | -0.0824 | -0.16 | 1.56 | -0.0355 (inactive) | -1.37 (inactive) | -1.08 (inactive) | 1.13 | 1.4 (inactive) | -0.235 | 0.877 | 0.385 | -0.155
4 | CCCC[C@@H](O)C1=C(C)C[C@H]2C(=O)N(C)C(=O)[C@H]2[C@H]1CO | -0.275 | -0.305 | -0.12 | 0.469 | 0.109 | 0.11 | -0.0165 | -0.645 (inactive) | -0.176 | -0.318 | 0.54 | -0.219 (inactive) | -1.6 (inactive) | -1.19 (inactive) | 1.31 | 2.68 (inactive) | -0.328 | 1.09 | 0.352 | -0.21
5 | O=C(N1CCCCC1)[C@@]1(Cc2ccccc2)N=C(c2ccc(OCCCO)cc2)O[C@H]1c1ccccc1 | 0.994 | 2 | 0.103 | 0.235 | 1.58 | 1.05 | 1.02 | -3.21 (inactive) | 1.52 | -0.146 | 1.18 | -0.997 (inactive) | -2.65 (inactive) | 4.43 (inactive) | 2.99 | 0.668 (inactive) | 0.429 | 0.368 | 0.966 | 0.293
6 | COc1ccc([Si](C)(C)[C@@H]2[C@@H](CC(=O)N3CCC[C@H]3CO)O[C@]3(C(=O)N(Cc4ccc(N5CCC5=O)cc4)c4ccccc43)[C@H]2C)cc1 | -0.142 | 0.783 | -0.071 | 0.66 | 0.747 | 0.583 | 1.07 | -1.17 (inactive) | 0.187 | 0.245 | 1.55 | -0.556 (inactive) | -0.228 (inactive) | -0.69 (inactive) | 2.12 | 0.673 (inactive) | -0.166 | 1.16 | 0.708 | 0.0408
7 | C=CCNC(=O)[C@@H]1[C@H]2C(=O)O[C@H](c3ccccc3)[C@H](c3ccccc3)N2[C@H](c2ccc(O)cc2)[C@@]12C(=O)Nc1ccc(C#Cc3ccc(OC)cc3)cc12 | -0.112 | 0.712 | 0.0356 | 0.69 | 1.46 | 0.489 | 1.16 | 0.606 (inactive) | 0.496 | -0.0672 | 1.54 | -0.147 (inactive) | -1.67 (inactive) | 2.97 (inactive) | 1.96 | 2.8 (inactive) | 0.0005 | 0.436 | 1.14 | -0.0019
8 | O=C1O[C@@H](c2ccccc2)[C@@H](c2ccccc2)N2[C@@H](c3ccc(OCCO)cc3)[C@]3(C(=O)Nc4ccc(C#CC5(O)CCCCCC5)cc43)[C@@H](C(=O)NC[C@H](O)c3ccccc3)[C@H]12 | 0.0882 | 1 | -0.0258 | 1.06 | 1.42 | 1.43 | 1.26 | -0.222 (inactive) | 0.934 | -0.191 | 1.55 | 1.24 (inactive) | 1.21 (inactive) | 5.49 (inactive) | 2.3 | 3.13 (inactive) | 0.0844 | 0.982 | 1.04 | -0.0332
9 | CC(=O)OC(C/C=C\B1OC(C)(C)C(C)(C)O1)c1ccccc1 (stereo not given) | 0.696 | 0.0193 | -0.038 | -1.06 | -0.542 | -0.451 | -0.679 | -1.52 (inactive) | -0.0273 | -0.353 | -0.0413 | -2.82 (inactive) | -4.32 (inactive) | -3.49 (inactive) | -0.126 | -3.15 (inactive) | -0.0231 | -0.502 | -0.761 | -0.268
10 | C#CCOc1ccc(C[C@H]2C(=O)O[C@H](Cc3ccccc3)[C@H](/C=C/C3CC3)N2CC#C)cc1 | 0.372 | 0.259 | -0.14 | -0.118 | -0.487 | -0.13 | 0.141 | -4.41 (inactive) | -0.652 | -0.0074 | -0.746 | 1.35 (inactive) | -0.795 (inactive) | 0.519 (inactive) | 0.408 | 2.04 (inactive) | -0.139 | -0.493 | -1.74 | -0.206
11 | CCN(CC)c1ccc(N2CC=CC34O[C@@H]5C=CCOC(=O)[C@@H]5[C@H]3C(=O)N(C(CO)C(C)C)[C@@H]4C2=O)cc1 (stereo not given in full) | 0.277 | -0.866 | -0.134 | -0.241 | -0.835 | -0.367 | -0.805 | 0.232 (inactive) | -0.609 | -0.134 | -0.755 | 1.01 (inactive) | -0.635 (inactive) | 1.07 (inactive) | -0.952 | 1.59 (inactive) | -0.138 | -0.544 | -1.02 | -0.253
12 | C=CCNC(=O)[C@H]1[C@@H]2C(=O)O[C@@H](c3ccccc3)[C@@H](c3ccccc3)N2[C@@H](c2ccc(OCCO)cc2)[C@]12C(=O)Nc1ccc(C#CCCO)cc12 | 0.268 | 1.14 | -0.0901 | -0.168 | -0.23 | 1.08 | 1.15 | -4.1 (inactive) | 0.219 | -0.0994 | 1.57 | 0.443 (inactive) | -1.91 (inactive) | 2.38 (inactive) | 2.42 | 2.71 (inactive) | -0.148 | 0.292 | 0.73 | -0.087
